Wnt act: Wnt/beta-catenin pathway activation | Wnt/beta-catenin reporter cell assay, activator, plate reader | activation, % at 9.35 µM | hit rate 1.2% among 300,000; in the data active means activation above about 30%, passing the limit was not always enough;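 further: 0% = neutral control wells and 100% = positive control wells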
ssDAF12 agonist: S. stercoralis DAF-12 activation, primary screen | HEK293 ssDAF-12/GRIP1 lit1-tk-luc reporter, luminescence; % of 3 µM dafachronic acid response | activation, % at 6.8 µM | hit rate 1% among 370,000;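 active means activation above the mean over all tested compounds plus 3 SD, cut at about 0.9% in these data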;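 further: 0% = DMSO-only wells and 100% = 3 µM delta7-dafachronic acid wells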
DAX1 inh: blocks DAX1 repression of SF-1 activated StAR promoter | HEK293T StAR-luciferase reporter, SF-1/DAX-1 repression relief | inhibition, % at 6.8 µM | hit rate 1.1% among 370,000 | AID 652010;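 active means inhibition above the mean over all tested compounds plus 3 SD, cut at about 3.6% in these data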;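 further: 0% = DAX-1 cells with DMSO and 100% = cells lacking DAX-1 with DMSO; higher inhibition means more luminescence from relief of DAX-1 repression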
hcDAF-12 act: H. contortus DAF-12 activation, primary screen; HEK293 hcDAF-12 lit1-tk-luc reporter, luminescence; 0% DMSO, 100% Δ7-dafachronic acid; activation, % at 6.8 µM; hit rate 1.4% among 370,000; AID 652067;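 active means activation above the mean of all tested compounds plus 3 SD, cut at about 5.5% in these data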;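 further: 100% = response to 3 µM Δ7-dafachronic acid high control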
hgDAF-12 ag: hgDAF-12 agonism, primary luciferase screen. HEK293 GAL4-hgDAF12 UAS-luciferase reporter, agonist luminescence; normalized to butyrate control. activation, % at 6.8 µM. hit rate 1.8% among 370,000. AID 687014;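 active means activation above a cutoff set at the mean of all screened compounds plus 3 SD, cut at about 10% in these data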;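 further: 0% = DMSO wells and 100% = sodium butyrate wells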
esBAF inh: blocks esBAF chromatin remodeling in mouse ES cells; Bmi1-luciferase knock-in reporter, 24 h; 100% = twice the neutral-well signal; reporter increase, % at 12.5 µM; hit rate 2% among 350,000; AID 602393; in the data active means activation above about 40%;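 further: 0% = median of the plate's neutral control wells and 100% = double that signal; a rise in the Bmi1 reporter signal indicates esBAF inhibition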
LXRb hcDAF ctr: activates human LXR-beta, counter-screen for hcDAF-12 agonists; shares compounds with hcDAF-12 act; HEK293 Gal4-LXR tk-luc reporter, luminescence, 24 h; normalized: DMSO 0%, positive control 100%; activation, % at 6.8 µM; 3,400 tested, under 10 active;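 active means mean percent activation of the reporter above a cutoff set as the average over tested compounds plus their standard deviation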
Target sequence (P55055 whole entry, looked up, the tested form may be a part): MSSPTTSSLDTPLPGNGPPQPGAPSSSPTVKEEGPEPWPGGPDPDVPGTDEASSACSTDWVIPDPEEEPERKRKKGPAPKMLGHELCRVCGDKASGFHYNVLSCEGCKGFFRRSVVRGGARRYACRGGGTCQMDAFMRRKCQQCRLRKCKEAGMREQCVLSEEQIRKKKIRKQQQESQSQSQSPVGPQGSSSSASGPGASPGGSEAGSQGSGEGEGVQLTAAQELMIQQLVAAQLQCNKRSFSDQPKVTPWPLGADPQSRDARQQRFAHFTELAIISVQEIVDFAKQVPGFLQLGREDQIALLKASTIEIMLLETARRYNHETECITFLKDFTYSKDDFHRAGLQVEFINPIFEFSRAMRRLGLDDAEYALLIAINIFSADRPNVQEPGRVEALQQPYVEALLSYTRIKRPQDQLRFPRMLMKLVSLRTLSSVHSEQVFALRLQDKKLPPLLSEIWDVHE
hcDAF12 ag: confirmation of H. contortus DAF-12 agonists; HEK293 hcDAF-12 lit1-tk-luc reporter, luminescence; % of Δ7-dafachronic acid response; hit rate 61% among 3,400; activation, % at 6.8 µM; shares compounds with hcDAF-12 act;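 active means mean activation across triplicate tests above the threshold derived from the earlier primary screen, cut at about 5.5% in these data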;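 further: 0% = DMSO only wells and 100% = 3 µM Δ7-dafachronic acid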
* = called active by the depositor. A selection: hits, their analogues and other compounds. The true share with any hit is near 4.2%.

For Cc1nnc(SCc2nc3ccccc3s2)n1-c1ccccc1 the results were Wnt act inconclusive, ssDAF12 agonist 1.2*, DAX1 inh 2, hcDAF-12 act 7.6*, hgDAF-12 ag 7, esBAF inh 72*, LXRb hcDAF ctr 1 and hcDAF12 ag 9.5*.
Screening O=C(COC(=O)Cc1ccccc1[N+](=O)[O-])NCc1ccccc1Cl returned Wnt act -3, ssDAF12 agonist -1, DAX1 inh -1, hcDAF-12 act 0 and hgDAF-12 ag 2.
CCOC(=O)C(=NCC1CCCO1)NNc1cc(Cl)ccc1Cl (stereo unspecified) was read as Wnt act -1, ssDAF12 agonist -1, DAX1 inh 0, hcDAF-12 act 7.5*, hgDAF-12 ag 1, LXRb hcDAF ctr 0 and hcDAF12 ag 1.
For CC(=O)c1c(CC(=O)O)[nH]n(-c2nc3ccccc3s2)c1=O the results were ssDAF12 agonist 0, DAX1 inh 2, hcDAF-12 act 6.6*, hgDAF-12 ag 7, esBAF inh 12, LXRb hcDAF ctr 0 and hcDAF12 ag 5.
`O=C(NCc1ccccc1)[C@H]1[C@H](CO)[C@H]2Cn3c(cccc3=O)[C@@H]1N2C(=O)Cc1ccccn1` gave esBAF inh -3.
Screening Cc1c(NC(=O)c2nn3c(C(F)(F)F)cc(-c4ccccc4)nc3c2Cl)c(=O)n(-c2ccccc2)n1C returned Wnt act -1, ssDAF12 agonist -1, DAX1 inh 0, hcDAF-12 act 6.8*, hgDAF-12 ag 2, LXRb hcDAF ctr 0 and hcDAF12 ag -1.
`C/C=C/c1cnc2c(c1)C(=O)N([C@H](C)CO)C[C@H](C)[C@H](CN(C)C(=O)NCCC)O2` gave esBAF inh -2.
For CN1C(=O)c2cc(NC(=O)c3ccc(F)c(F)c3)ccc2OC[C@H]2O[C@@H](CC(=O)O)CC[C@@H]21 the results were esBAF inh -3.
CCCNC(=O)[C@H]1[C@H](CO)[C@H]2Cn3c(ccc(C4=CCCC4)c3=O)[C@@H]1N2C(=O)CC was read as esBAF inh 2.
CCOC(=O)c1c(C)oc2c1c(C(c1ccccc1)N1CCOCC1)c(O)c1ccccc12 (stereo unspecified) was read as Wnt act 40*, ssDAF12 agonist 1.0*, DAX1 inh 4.0*, hcDAF-12 act 11*, hgDAF-12 ag 13*, esBAF inh 47*, LXRb hcDAF ctr 1 and hcDAF12 ag 7.3*.
Screening CC(C)c1ccc(C2c3[nH]c4ccccc4c3C[C@H]3C(=O)N(c4ccccc4C(=O)N4CCC[C@@H]4C(=O)O)C(=O)N23)cc1 (stereo partly specified) returned Wnt act -1, ssDAF12 agonist 1, DAX1 inh -1, hcDAF-12 act 3, hgDAF-12 ag 2 and esBAF inh -3.
For c1ccc2c(c1)CCCN2c1nc(N2CCOCC2)nc(N2CCOCC2)n1 the results were Wnt act -1, ssDAF12 agonist 0, DAX1 inh -1, hcDAF-12 act 0, hgDAF-12 ag 0 and esBAF inh -3.
CC(C)NC(=O)Nc1cccc2c1O[C@H](CN(C)S(=O)(=O)c1ccccc1)[C@H](C)CN([C@H](C)CO)C2=O was read as esBAF inh 2.
c1ccc2oc(SCc3nc4ccccc4s3)nc2c1 was read as ssDAF12 agonist 1.9*, DAX1 inh 2, hcDAF-12 act 10*, hgDAF-12 ag 8, LXRb hcDAF ctr 1 and hcDAF12 ag 11*.
For Cn1c(C(C#N)C(=O)c2ccco2)nc2ccccc21 (stereo unspecified) the results were Wnt act 2, ssDAF12 agonist 1, DAX1 inh 2, hcDAF-12 act 7.2*, hgDAF-12 ag 4, esBAF inh 32, LXRb hcDAF ctr 0 and hcDAF12 ag 9.6*.
`N#CC1(Nc2ccc3ccccc3c2)CCCC1` gave Wnt act 17, ssDAF12 agonist 0, DAX1 inh 4.1*, hcDAF-12 act 6.9*, hgDAF-12 ag 9, esBAF inh 0, LXRb hcDAF ctr 0 and hcDAF12 ag 7.0*.
